# Results reported in the supplement of paper PMC3334620.
# Whole data set: some 33,000 sequences, median “E-score (-0.5 to 0.5)” near -0.056, cut for the highest 2% near 0.38. Shown is part of a subset that was picked to be rich in the highest values.
# Target: Stb4 (UniProt P50104)
# Assay: PBM E-score (8-mer binding enrichment) (E-score (-0.5 to 0.5)); higher = stronger / more preferred TF binding
# Details: protein concentration: 200 nM; construct: GST-DNA-binding domain
# Procedure: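 Universal 'all 10-mer' protein binding microarrays (Agilent AMADID 015681) probed with GST-tagged S. cerevisiae TFs (full-length or DBD) made by in vitro transcription/translation (PURExpress), about 100-200 nM. Bound TF was detected with fluorescent anti-GST. Each ungapped 8-mer (which stands for itself and its reverse complement) is scored by the PBM enrichment score (E-score), a modified Wilcoxon-Mann-Whitney statistic from -0.5 to +0.5, computed with the Universal PBM Analysis Suite. Scale: above 0.35 generally sequence-specific binding.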
# Chain of UniProt P50104 (P50104 whole entry): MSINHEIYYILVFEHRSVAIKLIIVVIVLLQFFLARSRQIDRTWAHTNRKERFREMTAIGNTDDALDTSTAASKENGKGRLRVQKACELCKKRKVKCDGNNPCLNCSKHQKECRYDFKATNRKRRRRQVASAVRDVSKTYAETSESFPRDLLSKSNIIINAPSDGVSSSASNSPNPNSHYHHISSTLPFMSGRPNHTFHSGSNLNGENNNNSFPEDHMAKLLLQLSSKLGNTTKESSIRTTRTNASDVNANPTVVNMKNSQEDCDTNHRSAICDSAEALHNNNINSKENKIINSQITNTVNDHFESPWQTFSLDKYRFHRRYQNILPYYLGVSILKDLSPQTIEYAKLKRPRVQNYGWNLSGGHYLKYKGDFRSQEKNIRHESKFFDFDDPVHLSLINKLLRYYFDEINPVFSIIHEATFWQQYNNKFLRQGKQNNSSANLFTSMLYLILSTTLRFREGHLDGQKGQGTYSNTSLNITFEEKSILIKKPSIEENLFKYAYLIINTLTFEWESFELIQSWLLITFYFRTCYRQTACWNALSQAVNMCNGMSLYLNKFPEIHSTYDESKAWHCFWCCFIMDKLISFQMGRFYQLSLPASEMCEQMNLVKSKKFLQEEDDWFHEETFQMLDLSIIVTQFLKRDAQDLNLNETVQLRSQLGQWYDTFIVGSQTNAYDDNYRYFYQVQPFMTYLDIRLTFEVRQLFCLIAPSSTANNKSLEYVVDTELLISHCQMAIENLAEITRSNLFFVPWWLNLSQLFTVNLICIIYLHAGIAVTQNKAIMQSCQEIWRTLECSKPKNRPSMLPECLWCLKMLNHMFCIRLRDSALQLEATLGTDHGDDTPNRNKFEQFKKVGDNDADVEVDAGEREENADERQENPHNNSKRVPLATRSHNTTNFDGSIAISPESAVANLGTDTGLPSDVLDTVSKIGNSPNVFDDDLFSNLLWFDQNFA
row,Sequence,PBM E-score
1,CTTGCCTA,-0.286
2,GTCCCGAA,0.406
3,AATCTACA,-0.0631
4,ACGCAAAT,-0.00753
5,CCGCTGAC,0.0389
6,ATCAGCAC,-0.139
7,GACGAAGC,-0.142
8,CGTGCTTA,-0.0565
9,CTTGCCGC,0.18
10,CGGAAATC,0.366
11,AGTGATAG,-0.33
12,CATCCGGC,0.397
13,TCTGACCA,-0.24
14,CCGAGGAG,0.393
15,GATGTGGC,-0.0114
16,ATTCGGGA,0.415
17,AACCCGAG,0.406
18,GCGCGGAA,0.338
19,CACGGATG,0.338
20,AGATACAC,-0.107
21,CCTTCGGC,0.335
22,AGCATCCT,0.0794
23,GACCCTGC,0.1
24,CTTCCAAA,-0.174
25,CTACCGAA,0.365

row,Sequence,PBM E-score
1,ATATCCGG,0.424
2,CGTCGGGA,0.383
3,GTGACCAA,-0.203
4,CAGGTGGA,-0.236
5,ATCCGGCA,0.38
6,CGCGAGGC,0.0155
7,CACACATG,-0.15
8,AGTCGGAC,0.176
9,ACACCCGC,0.164
10,ATCTCGGG,0.449
11,GGGGTTTA,-0.0416
12,AGTCCGGC,0.0945
13,AGCTCGGA,0.454
14,TCATCCAA,-0.191
15,CCGAATAC,0.425
16,GTCTCGGA,0.442
17,CTGATCCA,-0.0972
18,CGGGTAAC,0.393
19,CGGTAGAG,0.112
20,GAAGTGTA,-0.107
21,ACCCGAAC,0.463
22,ATCGGGAC,0.284
23,CGTGCCGA,0.405
24,ACTCGGCA,0.428
25,CCGAGACG,0.41

row,Sequence,PBM E-score
1,CACTCTTC,-0.0762
2,GCGAACGC,-0.0479
3,AGCCGACT,0.261
4,CAAGCCGA,0.297
5,AACTTGCC,0.139
6,AACTCGGC,0.364
7,CGTCCGGA,0.3
8,CAAAATCA,-0.00631
9,AGTTCGGC,0.357
10,GACCGAAA,0.255
11,CCAGCGCC,-0.0109
12,CGAGTGAC,-0.0128
13,ATGAGATC,-0.124
14,CGAGCCGA,0.399
15,AGACACTA,0.00615
16,ATGTGCAG,-0.166
17,GGAGAGAA,0.0164
18,GACCCGGA,0.323
19,GCGGATGA,0.304
20,ATCTGCAT,-0.071
21,AACCGAAT,0.325
22,CCCGAGAG,0.385
23,GCCCGAAA,0.276
24,TGGGTAAA,-0.0511
25,GGAGGTAC,0.112

row,Sequence,PBM E-score
1,CACCGTCA,-0.13
2,CCAGGTCG,-0.247
3,CCGAGTAC,0.383
4,CAGAAGTC,-0.174
5,ATCTCCGC,0.151
6,AGTTCCAG,-0.136
7,ACGGGTAA,0.328
8,AACGAGCT,-0.256
9,ATCGGAGC,0.282
10,CGGAAGGA,0.397
11,AAGAGTGG,-0.179
12,ACTCCTTA,-0.0987
13,CGACTCAC,0.0516
14,AGGAAAGA,-0.174
15,CTTAGAAG,-0.29
16,TATCCGAA,0.493
17,CCAGCCCC,-0.0533
18,CCGGTTAA,0.334
19,CGCTTCCC,0.188
20,CCGAGCCG,0.468
21,AAGGACTC,0.127
22,GCCGAGGA,0.4
23,ACCGGAAG,0.388
24,GCACGGGA,0.305
25,GTCCGATA,0.22

row,Sequence,PBM E-score
1,AACGGACA,0.0833
2,ACGGAAAC,0.375
3,AGGAAGTC,-0.19
4,GGCAGGCA,0.0342
5,ATAGCCTC,-0.00394
6,ACACGGAA,0.338
7,AGCACAGA,-0.121
8,GATTCGAC,-0.233
9,CACTGGCA,-0.23
10,ACCCGAAA,0.435
11,AGGCAGGA,-0.188
12,CCGAATCA,0.361
13,AAGAAATA,-0.0625
14,AACGGAAC,0.348
15,CAGATCTG,-0.205
16,CATCCGCC,0.4
17,CTCGGGTC,0.434
18,ACAGGCAT,-0.242
19,CTCAGTGC,-0.109
20,CACGCTTC,0.0187
21,CACTTGGA,-0.087
22,CGGATATA,0.452
23,AGCTCCGG,0.301
24,GCGAGGGA,-0.129
25,AAAAGAGC,-0.189

row,Sequence,PBM E-score
1,CCGTCGGC,0.329
2,ATCCTAGG,-0.0251
3,CATTCCGA,0.449
4,GGTCGGAA,0.439
5,GAAGTAGA,-0.0217
6,ATCGGGAA,0.412
7,GCGATCTA,-0.0238
8,ACTAGGAC,-0.0716
9,AGAAAGGG,-0.138
10,CTGGTAGC,-0.224
11,CGGATCAC,0.397
12,AATCCGAT,0.368
13,CCCGCATC,0.101
14,TCGGTTAA,0.44
15,ATACCCGC,0.328
16,GATCCGAC,0.434
17,GCTCATCC,0.127
18,TGAAACAA,-0.124
19,ATAGCGGG,0.0172
20,GGGGCCGA,0.174
21,CCGAGGAC,0.371
22,CTTCCGGA,0.396
23,TGATATCA,-0.281
24,ACTGCATA,-0.135
25,CCGAGCGA,0.403

row,Sequence,PBM E-score
1,CTTCCTCA,-0.208
2,CGCTATAC,0.0197
3,CGACCAAG,-0.184
4,CCCTAAGG,-0.232
5,CACCTACG,0.0326
6,TGCCGGCA,0.296
7,CGCGCCAG,0.104
8,CGGAATTC,0.322
9,CCGAAACC,0.395
10,CATTCGCC,-0.0759
11,CAGAGAAA,-0.173
12,ACGAGAGC,-0.151
13,GATCCAAC,0.104
14,CCGGGCCC,0.303
15,CATCCGGG,0.397
16,GCCGCCGA,0.331
17,ATTACACA,-0.13
18,GGGTTTAA,0.0372
19,AGGATGTC,-0.0723
20,CGATCGGA,0.322
21,AGTGCCGC,0.123
22,ATTATCCA,-0.0958
23,CTCGGGCC,0.343
24,AAGGCTAG,-0.127
